Among the data in PMC11006913 are binding signal values, retold here.

Residue numbers refer to the chain shown, from its start.

Holding throughout (experiment): PBM; 200 nM protein, PBS
Holding throughout (details): dsDNA, one strand shown

Experiment [1] addresses T1, PAX4 (Homo sapiens, UniProt O43316 9-242, R200K).
T1 sequence: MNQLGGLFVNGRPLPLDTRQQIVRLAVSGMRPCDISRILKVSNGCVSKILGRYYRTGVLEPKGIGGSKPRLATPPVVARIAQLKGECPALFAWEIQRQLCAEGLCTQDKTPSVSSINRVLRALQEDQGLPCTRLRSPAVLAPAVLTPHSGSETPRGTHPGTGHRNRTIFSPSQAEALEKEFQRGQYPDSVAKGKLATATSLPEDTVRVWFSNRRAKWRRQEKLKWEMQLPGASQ

The target of experiment [2] is T2, PAX4 (Homo sapiens, UniProt O43316 9-242).
T2 sequence: T1 sequence with K192R

For another experiment, the target named is HOXB6 (Homo sapiens, UniProt P17509 132-218, K202E).
The target of experiment [3] is ALX3 (Homo sapiens, UniProt O95076 139-225, N203Q).
Experiment [4] addresses T3, PAX4 (Homo sapiens, UniProt O43316 9-242, R200Q).
T3 sequence: T1 sequence with K192Q

Experiment [5] has as its target T4, PAX4 (Homo sapiens, UniProt O43316 9-242, F177V).
T4 sequence: T1 sequence with F169V, K192R

In experiment [6] the target is T5, PAX4 (Homo sapiens, UniProt O43316 9-242, F177Y).
T5 sequence: T1 sequence with F169Y, K192R

The target of experiment [7] is T6, PAX4 (Homo sapiens, UniProt O43316 9-242, R227W).
T6 sequence: T1 sequence with K192R, R219W

The target of experiment [8] is ALX3 (Homo sapiens, UniProt O95076 139-225, N203S).
Experiment [9] has as its target ALX4 (Homo sapiens, UniProt Q9H161 200-286).
For experiment [10], the target named is ALX4 (Homo sapiens, UniProt Q9H161 200-286, Q225E).
Experiment [11] concerns the target PROP1 (Homo sapiens, UniProt O75360 56-141).
Experiment [12] addresses PROP1 (Homo sapiens, UniProt O75360 56-141, R99H).
The target in experiment [13] is PROP1 (Homo sapiens, UniProt O75360 56-141, F88S).
In experiment [14] the target is MSX2 (Homo sapiens, UniProt P35548 130-214, R199I).
Experiment [15] addresses MSX2 (Homo sapiens, UniProt P35548 130-214).
The target of experiment [16] is VAX1 (Homo sapiens, UniProt Q5SQQ9 86-172).
The target of experiment [17] is MSX2 (Homo sapiens, UniProt P35548 130-214, F161Y).
The target of experiment [18] is VAX1 (Homo sapiens, UniProt Q5SQQ9 86-172, T142I).
The target in experiment [19] is VAX1 (Homo sapiens, UniProt Q5SQQ9 86-172, K157R).
The target in experiment [20] is HOXD13 (Homo sapiens, UniProt P35453 263-343).
The target in experiment [21] is HOXD13 (Homo sapiens, UniProt P35453 263-343, T313A).
In experiment [22] the target is PRRX1 (Homo sapiens, UniProt P54821 80-166, F113S).
In experiment [23] the target is PRRX1 (Homo sapiens, UniProt P54821 80-166).
The target in experiment [24] is ALX1 (Homo sapiens, UniProt Q15699 118-204, L144V).
For experiment [25], the target named is ALX1 (Homo sapiens, UniProt Q15699 118-204, L144R).
Experiment [26] has as its target ALX1 (Homo sapiens, UniProt Q15699 118-204).

ALX4 (Homo sapiens, UniProt Q9H161 200-286, Q225E), sequence (Q9H161 200-286 Q225E): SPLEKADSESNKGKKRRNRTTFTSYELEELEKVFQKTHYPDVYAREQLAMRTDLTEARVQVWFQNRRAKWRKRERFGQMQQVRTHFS
ALX4 (Homo sapiens, UniProt Q9H161 200-286), sequence (Q9H161 200-286): as the sequence (Q9H161 200-286 Q225E) above, with E26Q counted along it
PROP1 (Homo sapiens, UniProt O75360 56-141, F88S), sequence (O75360 56-141 F88S): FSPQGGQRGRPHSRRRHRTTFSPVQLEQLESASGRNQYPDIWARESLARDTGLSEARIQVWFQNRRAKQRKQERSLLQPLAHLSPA
PROP1 (Homo sapiens, UniProt O75360 56-141, R99H), sequence (O75360 56-141 R99H): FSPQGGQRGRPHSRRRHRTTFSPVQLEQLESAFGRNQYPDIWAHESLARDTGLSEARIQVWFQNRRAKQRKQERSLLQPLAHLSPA
MSX2 (Homo sapiens, UniProt P35548 130-214), sequence (P35548 130-214): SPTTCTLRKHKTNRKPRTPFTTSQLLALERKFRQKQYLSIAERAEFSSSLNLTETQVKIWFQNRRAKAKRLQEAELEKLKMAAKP
PROP1 (Homo sapiens, UniProt O75360 56-141), sequence (O75360 56-141): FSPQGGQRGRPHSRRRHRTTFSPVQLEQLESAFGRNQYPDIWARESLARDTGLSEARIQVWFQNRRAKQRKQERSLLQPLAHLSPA
MSX2 (Homo sapiens, UniProt P35548 130-214, R199I), sequence (P35548 130-214 R199I): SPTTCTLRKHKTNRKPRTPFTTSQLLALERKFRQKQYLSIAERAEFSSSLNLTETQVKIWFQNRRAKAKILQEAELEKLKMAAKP
MSX2 (Homo sapiens, UniProt P35548 130-214, F161Y), sequence (P35548 130-214 F161Y): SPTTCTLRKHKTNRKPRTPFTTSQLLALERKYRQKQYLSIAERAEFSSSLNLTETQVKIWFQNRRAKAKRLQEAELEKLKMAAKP
PRRX1 (Homo sapiens, UniProt P54821 80-166), sequence (P54821 80-166): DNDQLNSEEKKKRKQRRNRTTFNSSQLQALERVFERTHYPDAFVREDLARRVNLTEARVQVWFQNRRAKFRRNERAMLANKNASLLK
VAX1 (Homo sapiens, UniProt Q5SQQ9 86-172, K157R), sequence (Q5SQQ9 86-172 K157R): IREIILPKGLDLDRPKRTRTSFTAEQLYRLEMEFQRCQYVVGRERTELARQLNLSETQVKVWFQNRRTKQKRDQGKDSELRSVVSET
ALX1 (Homo sapiens, UniProt Q15699 118-204), sequence (Q15699 118-204): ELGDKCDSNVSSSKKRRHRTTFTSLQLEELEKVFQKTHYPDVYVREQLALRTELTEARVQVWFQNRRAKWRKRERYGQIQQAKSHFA
PRRX1 (Homo sapiens, UniProt P54821 80-166, F113S), sequence (P54821 80-166 F113S): as the sequence (P54821 80-166) above, with F34S counted along it
VAX1 (Homo sapiens, UniProt Q5SQQ9 86-172, T142I), sequence (Q5SQQ9 86-172 T142I): as the sequence (Q5SQQ9 86-172 K157R) above, with T57I, R72K counted along it
HOXD13 (Homo sapiens, UniProt P35453 263-343, T313A), sequence (P35453 263-343 T313A): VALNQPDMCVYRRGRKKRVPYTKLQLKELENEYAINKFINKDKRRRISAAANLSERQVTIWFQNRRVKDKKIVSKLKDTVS
ALX1 (Homo sapiens, UniProt Q15699 118-204, L144V), sequence (Q15699 118-204 L144V): as the sequence (Q15699 118-204) above, with L27V counted along it
ALX1 (Homo sapiens, UniProt Q15699 118-204, L144R), sequence (Q15699 118-204 L144R): as the sequence (Q15699 118-204) above, with L27R counted along it
VAX1 (Homo sapiens, UniProt Q5SQQ9 86-172), sequence (Q5SQQ9 86-172): as the sequence (Q5SQQ9 86-172 K157R) above, with R72K counted along it
ALX3 (Homo sapiens, UniProt O95076 139-225, N203S), sequence (O95076 139-225 N203S): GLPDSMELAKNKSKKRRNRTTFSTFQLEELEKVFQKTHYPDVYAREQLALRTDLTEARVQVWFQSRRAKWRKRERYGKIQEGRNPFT
ALX3 (Homo sapiens, UniProt O95076 139-225, N203Q), sequence (O95076 139-225 N203Q): as the sequence (O95076 139-225 N203S) above, with S65Q counted along it
HOXB6, sequence (P17509 132-218 K202E): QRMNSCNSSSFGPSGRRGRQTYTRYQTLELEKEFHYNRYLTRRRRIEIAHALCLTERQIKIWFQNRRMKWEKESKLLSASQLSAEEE
HOXD13 (Homo sapiens, UniProt P35453 263-343), sequence (P35453 263-343): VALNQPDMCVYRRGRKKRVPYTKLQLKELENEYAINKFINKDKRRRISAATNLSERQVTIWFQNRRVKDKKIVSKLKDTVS

Take CATATTAA: the binding signal with PAX4 [1] is 11.8 upbm affinity estimate (log intensity, higher = more binding, comparable within an allelic series); with PAX4 [2], 12.1 upbm affinity estimate (log intensity, higher = more binding, comparable within an allelic series); in the experiment with HOXB6 it was 10 upbm affinity estimate (log intensity, higher = more binding, comparable within an allelic series); with ALX3 [3] it was 8.63 upbm affinity estimate (log intensity, higher = more binding, comparable within an allelic series); with PAX4 [4], 11.8 upbm affinity estimate (log intensity, higher = more binding, comparable within an allelic series); with PAX4 [5], 10.8 upbm affinity estimate (log intensity, higher = more binding, comparable within an allelic series). Besides, the binding signal was 11 upbm affinity estimate (log intensity, higher = more binding, comparable within an allelic series) in the experiment with PAX4 [6]; 11 upbm affinity estimate (log intensity, higher = more binding, comparable within an allelic series) in the experiment with PAX4 [7]; 8.71 upbm affinity estimate (log intensity, higher = more binding, comparable within an allelic series) in the experiment with ALX3 [8].

Regarding TAAATTTA, the binding signal in the experiment with ALX4 [9] is 12.2 upbm affinity estimate (log intensity, higher = more binding, comparable within an allelic series); in the experiment with ALX4 [10] it was 11 upbm affinity estimate (log intensity, higher = more binding, comparable within an allelic series).

As to CACAGCTC, the binding signal was 7.95 upbm affinity estimate (log intensity, higher = more binding, comparable within an allelic series) with ALX4 [9]; 8.26 upbm affinity estimate (log intensity, higher = more binding, comparable within an allelic series) with ALX4 [10]; 6.72 upbm affinity estimate (log intensity, higher = more binding, comparable within an allelic series) with PROP1 [11]; 6.77 upbm affinity estimate (log intensity, higher = more binding, comparable within an allelic series) with PROP1 [12]; 6.99 upbm affinity estimate (log intensity, higher = more binding, comparable within an allelic series) with PROP1 [13].

For CCGTCTAG, the binding signal in the experiment with ALX4 [9] was 7.85 upbm affinity estimate (log intensity, higher = more binding, comparable within an allelic series); with ALX4 [10], 8.02 upbm affinity estimate (log intensity, higher = more binding, comparable within an allelic series); with MSX2 [14], 9.52 upbm affinity estimate (log intensity, higher = more binding, comparable within an allelic series); with MSX2 [15], 9.39 upbm affinity estimate (log intensity, higher = more binding, comparable within an allelic series); with VAX1 [16], 6.91 upbm affinity estimate (log intensity, higher = more binding, comparable within an allelic series); with MSX2 [17] it was 9.55 upbm affinity estimate (log intensity, higher = more binding, comparable within an allelic series). Moreover, the binding signal with VAX1 [18] is 7.09 upbm affinity estimate (log intensity, higher = more binding, comparable within an allelic series); with VAX1 [19] it was 7.03 upbm affinity estimate (log intensity, higher = more binding, comparable within an allelic series).

Turning to AATTTATC, the binding signal in the experiment with ALX4 [9] is 12 upbm affinity estimate (log intensity, higher = more binding, comparable within an allelic series); with ALX4 [10] it was 11.1 upbm affinity estimate (log intensity, higher = more binding, comparable within an allelic series); with HOXD13 [20] it was 11 upbm affinity estimate (log intensity, higher = more binding, comparable within an allelic series); with PROP1 [11] it was 9.59 upbm affinity estimate (log intensity, higher = more binding, comparable within an allelic series); in the experiment with PROP1 [12], 9.17 upbm affinity estimate (log intensity, higher = more binding, comparable within an allelic series); with HOXD13 [21] it was 10.9 upbm affinity estimate (log intensity, higher = more binding, comparable within an allelic series). In addition, the binding signal with PROP1 [13] was 7.6 upbm affinity estimate (log intensity, higher = more binding, comparable within an allelic series).

As for AGGAGGCG, the binding signal was 8.14 upbm affinity estimate (log intensity, higher = more binding, comparable within an allelic series) with ALX4 [9]; 8.12 upbm affinity estimate (log intensity, higher = more binding, comparable within an allelic series) in the experiment with ALX4 [10]; 9.45 upbm affinity estimate (log intensity, higher = more binding, comparable within an allelic series) with MSX2 [14]; 9.43 upbm affinity estimate (log intensity, higher = more binding, comparable within an allelic series) in the experiment with MSX2 [15]; 9.49 upbm affinity estimate (log intensity, higher = more binding, comparable within an allelic series) with MSX2 [17].

In the case of ATAATTTG, the binding signal was 11.6 upbm affinity estimate (log intensity, higher = more binding, comparable within an allelic series) with PAX4 [1]; 10.9 upbm affinity estimate (log intensity, higher = more binding, comparable within an allelic series) with PRRX1 [22]; 12.1 upbm affinity estimate (log intensity, higher = more binding, comparable within an allelic series) in the experiment with PAX4 [2]; 12 upbm affinity estimate (log intensity, higher = more binding, comparable within an allelic series) with PAX4 [4]; 10.5 upbm affinity estimate (log intensity, higher = more binding, comparable within an allelic series) in the experiment with PAX4 [5]; 10.9 upbm affinity estimate (log intensity, higher = more binding, comparable within an allelic series) with PAX4 [6]. In addition, the binding signal was 11 upbm affinity estimate (log intensity, higher = more binding, comparable within an allelic series) in the experiment with PAX4 [7] and 13.2 upbm affinity estimate (log intensity, higher = more binding, comparable within an allelic series) with PRRX1 [23].

AGAGCCTC: the binding signal is 7.96 upbm affinity estimate (log intensity, higher = more binding, comparable within an allelic series) in the experiment with ALX4 [9] and 7.95 upbm affinity estimate (log intensity, higher = more binding, comparable within an allelic series) with ALX4 [10].

Turning to AAATTAGT, the binding signal with ALX4 [9] is 13.5 upbm affinity estimate (log intensity, higher = more binding, comparable within an allelic series); with ALX4 [10] it was 12.5 upbm affinity estimate (log intensity, higher = more binding, comparable within an allelic series); with ALX1 [24] it was 11.4 upbm affinity estimate (log intensity, higher = more binding, comparable within an allelic series); in the experiment with PAX4 [4] it was 12 upbm affinity estimate (log intensity, higher = more binding, comparable within an allelic series); in the experiment with ALX1 [25], 10.9 upbm affinity estimate (log intensity, higher = more binding, comparable within an allelic series); with PAX4 [7], 10.9 upbm affinity estimate (log intensity, higher = more binding, comparable within an allelic series). Also, the binding signal in the experiment with ALX1 [26] was 12.1 upbm affinity estimate (log intensity, higher = more binding, comparable within an allelic series).
